This note sets out measurements from PubChem BioAssay (EPA / NIEHS).

One may read the AC50 as the concentration at which the activity in the assay is half-maximal.

The source holds several records for some structures; these can differ, active in one and inactive in another. The source made the active and inactive calls. Rule for the calls: active = hit-call score of the fitted dose curve at least 0.9, where 1 is the maximum; inactive = score below 0.9.

The assay is described as follows: ATG_ISRE_CIS: Attagene CIS-FACTORIAL HepG2 Assay for human Interferon Regulatory Factor 1 (IRF1) binding to an Interferon-Stimulated Response Element (ISRE) (AID 2282948). As to conditions: HepG2 ISRE cis-reporter (Attagene), mRNA transcription readout; actives raise or lower the signal. The protocol:
ATG_CIS is a cell-based, multiplexed-readout assay that uses HepG2, a human liver cell line, with measurements taken at 24 hours after chemical dosing in a 24-well plate.ATG_ISRE_CIS is one of 52 assay component(s) measured or calculated from the ATG_CIS assay. It is designed to make measurements of mRNA induction, a form of inducible reporter, as detected with fluorescence intensity signals by Reverse transcription polymerase chain reaction (RT-PCR) and Capillary electrophoresis technology.Data from the assay component ATG_ISRE_CIS was analyzed into 1 assay endpoint. This assay endpoint, ATG_ISRE_CIS, was analyzed with bidirectional fitting relative to DMSO as the negative control and baseline of activity. Using a type of inducible reporter, measures of mRNA for gain or loss-of-signal activity can be used to understand the reporter gene at the transcription factor-level as they relate to the gene IRF1. Furthermore, this assay endpoint can be referred to as a primary readout, because this assay has produced multiple assay endpoints where this one serves a reporter gene function. To generalize the intended target to other relatable targets, this assay endpoint is annotated to the dna binding intended target family, where the subfamily is interferon regulatory factors.
Human liver HepG2 cells are transiently transfected with multiple reporter transcription units (MRTUs) in 6-well plates using FuGene 6 reagent (Roche; 3 ml FuGene/1 mg DNA). The MRTU constructs are regulated by a cis-regulating element (promoter). […] A major difference between the CIS and TRANS system is that in CIS activities of endogenous TFs are measured, whereas the TRANS assay evaluates changes in activities of exogenous, chimeric NR-Gal4 proteins. […] At the end of 24 hour incubation, total RNA was isolated using TriZol reagent (Invitrogen). The isolated RNA is then reverse-transcribed using oligo(dT) primer and Mo-MLV reverse transcriptase (Invitrogen) with DNAse I (Ambion) treatment for 30 min. The one-tenth of the produced cDNA was amplified by PCR using Taq DNA polymerase (Invitrogen) and two reporter sequence-specific primers. The PCR products were fluorescently labeled by primer extension with 6-arboxyfluorescein (6-FAM) 5'-labeled reporter sequence-specific primer (2 min at 95 C, 20 s at 68 C and 10 min at 72 C) and these products were digested with 5U of HpaI (New England Biolabs) for 2h at 37 C. The fragments were purified using Qiaquick PCR columns (Qiagen), analyzed on an ABI 3130xL genetic analyzer (Applied Biosystems) with peak positions identified by using a set of X-rhodamine (ROX)-labeled MapMarker1000 molecular weight standards (BioVentures). The raw capillary electrophoresis data was processed using Attagraph software (Attagene).
Consider `CSc1nc(NC(C)C)nc(NC(C)C)n1`, for which the call was inactive.

As to `CNC(=O)ON=C(SC)C(=O)N(C)C`, the outcome was inactive. Same read-out and setting: to `COP(=O)(OC)C(O)C(Cl)(Cl)Cl` (stereo not given) belongs “inactive”; to `O=C(O)c1cc(Oc2ccc(C(F)(F)F)cc2Cl)ccc1[N+](=O)[O-]`, “inactive”; to `FC(F)C(F)(F)OCC(Cn1cncn1)c1ccc(Cl)cc1Cl` (stereo not given), “inactive”. The same measure, in the same setting: next, `CCCCOC(=O)c1ccccc1C(=O)O`: “inactive”; `CCCSP(=O)(OCC)Oc1ccc(Br)cc1Cl` (stereo not given): “inactive”; `CCc1cccc(C)c1N(C(=O)CCl)C(C)COC` (stereo not given): “inactive”. The same measure, in the same setting: next, `CCOP(=S)(OCC)Oc1ccc([N+](=O)[O-])cc1`: “inactive”; `CCCOCC(=Nc1ccc(Cl)cc1C(F)(F)F)n1ccnc1`: “inactive”. As for `C#CC(C)(C)NC(=O)c1cc(Cl)cc(Cl)c1`, the molecule was called inactive.

As to `Cc1nn(-c2cc(NS(C)(=O)=O)c(Cl)cc2Cl)c(=O)n1C(F)F`, the call was inactive. Same read-out and setting: next, `CN(C)[C@@H]1C(=O)C(C(N)=O)=C(O)[C@@]2(O)C(=O)C3=C(O)c4c(O)cccc4[C@@](C)(O)[C@H]3[C@H](O)[C@@H]12`: “inactive”; `CCOP(=O)(NC(C)C)Oc1ccc(SC)c(C)c1` (stereo not given): “inactive”. Same read-out and setting: next, `CSC1=N[C@@](C)(c2ccccc2)C(=O)N1Nc1ccccc1`: “inactive”. Same read-out and setting: to `CCOC(=O)COc1cc(-c2nn(C)c(OC(F)F)c2Cl)c(F)cc1Cl` belongs “inactive”; to `COc1cc(OC)nc(Sc2cccc(Cl)c2C(=O)O)n1`, “inactive”. For `N#CSCSC#N`, the outcome was inactive.

As for `COc1cccc(C(=O)NN(C(=O)c2cc(C)cc(C)c2)C(C)(C)C)c1C`, the molecule was called inactive. Still for that read-out and setting: to `CN(C)NC(=O)CCC(=O)O` belongs “inactive”. As to `CCCCOC(=O)[C@@H](C)Oc1ccc(Oc2ccc(C#N)cc2F)cc1`, the call was inactive.

Consider `CC1=NNC(=O)N(/N=C/c2cccnc2)C1`, for which the molecule was classed as inactive. In the case of `O=[N+]([O-])c1cc(C(F)(F)F)c(Cl)c([N+](=O)[O-])c1Nc1ncc(C(F)(F)F)cc1Cl`, the half-maximal activity concentration (AC50) was 16.6 µM (active) and the outcome was inactive. With `S=C1NCCN1`, the molecule was called inactive. `COP(=O)(NC(C)=O)SC` (stereo not given): the result was inactive. Turning to `Nc1c(Cl)cc([N+](=O)[O-])cc1Cl`, the molecule was called inactive.

For the molecule `Cc1cc(C2CC2)nc(Nc2ccccc2)n1`, the concentration at half-maximal activity (AC50) is 81 µM (active). Take `CCCSP(=O)(OCC)SCCC`: the molecule was classed as inactive. The same measure, in the same setting: to `CC1(C(=O)Nc2ccc(O)c(Cl)c2Cl)CCCCC1` belongs “inactive”.

For `CON=C(C(=O)OC)c1ccccc1CON=C(C)c1cccc(C(F)(F)F)c1`, the AC50 is 12.6 µM (active). Regarding `CCCOc1nn(C(=O)NS(=O)(=O)c2ccccc2C(=O)OC)c(=O)n1C`, the call was inactive. The same measure, in the same setting: next, `CNc1cnn(-c2cccc(C(F)(F)F)c2)c(=O)c1Cl`: “inactive”; `CC(C1CC1)C(O)(Cn1cncn1)c1ccc(Cl)cc1` (stereo not given): “inactive”; `CC(COc1ccc(Oc2ccccc2)cc1)Oc1ccccn1` (stereo not given): “inactive”.

Regarding `CCOP(=O)(OCC)Oc1cc(C)nc(C(C)C)n1`, the call was inactive.

On to `CNC(=O)Oc1cccc2c1OC(C)(C)O2`, for which the outcome was inactive.

As for `CC[C@H](C)[C@H]1O[C@]2(C=C[C@@H]1C)C[C@@H]1C[C@@H](C/C=C(\C)[C@@H](O[C@H]3C[C@H](OC)[C@@H](O[C@H]4C[C@H](OC)[C@@H](NC)[C@H](C)O4)[C@H](C)O3)[C@@H](C)/C=C/C=C3\CO[C@@H]4[C@H](O)C(C)=C[C@@H](C(=O)O1)[C@]34O)O2`, the call was inactive. Turning to `CCNc1nc(Cl)nc(NC(C)(C)C#N)n1`, the call was inactive. Regarding `C#CCC1=C(C)C(OC(=O)C2C(C=C(C)C)C2(C)C)CC1=O` (stereo not given), the AC50 is 71.2 µM (active).
